Assay results as given in PubChem BioAssay (NCI).
This is part of a sample that, as a whole, favours compounds with a hit. Of some 83,000 tested, about 20% had one in any assay.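 Assay: single dose, 48 h. Readout: percent growth (0 = no net growth; negative = cell death). Active: <10.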 Calls of active or inactive are those of the source.

These molecules were tested on NCI/ADR-RES ovarian (assay: NCI-60 one-dose screen, 48 h (100 = growth as untreated, 0 = no growth, -100 = all killed)). Conditions: 10 µM.
For O=C(/C=C/c1ccco1)c1nc2ccccc2n1Cc1ccc(Br)cc1, the growth was 25.7% (inactive). O=C(/C=C/c1ccco1)c1nc2ccccc2n1Cc1ccc(F)cc1 was tested, and the growth was 72.5% (inactive). In the case of COc1cc2cc(C(=O)N3C[C@@H](CCl)c4c3cc(OC(=O)N3CCN(C)[C@@H]5CSSC[C@@H]53)c3ccccc43)[nH]c2c(OC)c1OC, the growth is reported as -22.2% (active). C#CC[Se]C(=O)c1ccc2n[se]nc2c1 was tested, and the growth was 49.5% (inactive). With O=C(/C=C/c1ccc(Cl)cc1Cl)c1nc2ccccc2n1Cc1ccc(F)cc1 the growth was 42.2% (inactive). For O=C(/C=C/c1ccc(Cl)cc1)c1nc2ccccc2n1Cc1ccc(Br)cc1, the growth was 62.6% (inactive). In the case of CCOP(=O)(OCC)C(NC(C)=O)C(=O)SCCN (stereo unspecified), the growth is reported as 105% (inactive). In the case of COc1cc2cc(C(=O)N3C[C@@H](CCl)c4c3cc(OC(=O)N3CCN(C)[C@@H]5CSSC[C@H]53)c3ccccc43)[nH]c2c(OC)c1OC, the growth is reported as -56.1% (active). For COc1ccc2cc([C@H](C)C(=O)[Se]CCC#N)ccc2c1, the growth was -14.4% (active). CC12OOC(C)(OO1)C2CCC(=O)OCCNc1ccnc2cc(Cl)ccc12 (stereo unspecified) was tested, and the growth was 53.2% (inactive). With CC(C)N=C([Se])NC(=O)c1cccs1 the growth was -27% (active). In the case of Cc1ccc2[nH]c(=S)n(-c3ccc(F)cc3)c(=O)c2c1, the growth is reported as 103% (inactive). For CCOC(=O)C1=C(Nc2ccccc2)C(=O)OC12C(=O)Nc1ccccc12 (stereo unspecified), the growth was 107% (inactive). For CC12CCC3(CCC(=O)NCCCNc4ccnc5cc(Cl)ccc45)[C@@](C)(OO[C@]3(C)O1)O2, the growth was -14.7% (active). For CC[C@]12C=CCN3CC[C@@]4(c5ccc(OC)cc5N(C)[C@H]4[C@@](O)(C(=O)OC)[C@@H]1OC(=O)CCCC[P+](C1CCCCC1)(C1CCCCC1)C1CCCCC1)[C@@H]32, the growth was 96.7% (inactive). CC(=O)Oc1ccccc1C(=O)[Se]C(=NC(C)C)NC(C)C was tested, and the growth was -25.3% (active). COCCOCCOCCOc1ccc(-n2cc(CCCN(CCNc3ccnc4cc(Cl)ccc34)C(=O)CCC(=O)O[C@@H]3O[C@@H]4OC5(C)CC[C@H]6[C@H](C)CC[C@@H]([C@H]3C)[C@@]46OO5)nn2)cc1 was tested, and the growth was 26.8% (inactive). In the case of C[C@H]1[C@@H](CC(=O)N[C@@H](Cc2coc3ccccc23)B(O)O)O[C@@H]2OC3(C)CC[C@H]4[C@H](C)CC[C@@H]1[C@@]24OO3, the growth is reported as 27.6% (inactive). In the case of COP(=O)(CC(F)(F)C(F)(F)F)OC, the growth is reported as 61.8% (inactive). CC12OOC(C)(OO1)C2CCC(=O)NCCNc1ccnc2cc(Cl)ccc12 (stereo unspecified) was tested, and the growth was 98.3% (inactive). For CC[C@]12C=CCN3CC[C@@]4(c5ccc(OC)cc5N(C)[C@H]4[C@@](O)(C(=O)OC)[C@@H]1OC(=O)CCC[P+](c1ccc(C)cc1)(c1ccc(C)cc1)c1ccc(C)cc1)[C@@H]32, the growth was 18.1% (inactive). CC(C)N=C([Se])NC(=O)c1ccccc1 was tested, and the growth was -11% (active). For CC[C@]12C=CCN3CC[C@@]4(c5ccc(OC)cc5N(C)[C@H]4[C@@](O)(C(=O)OC)[C@@H]1OC(=O)CCC[P+](C1CCCCC1)(C1CCCCC1)C1CCCCC1)[C@@H]32, the growth was 100% (inactive). CC1=C(COCCOC(=O)c2ccc(S(=O)(=O)F)cc2)C2=C(C)C3(CC3)[C@@](C)(O)C(=O)C2=C1 was tested, and the growth was -43.2% (active). CC[C@]12C=CCN3CC[C@@]4(c5ccc(OC)cc5N(C)[C@H]4[C@@](O)(C(=O)OC)[C@@H]1OC(=O)CCCC[P+](c1ccc(OC)cc1)(c1ccc(OC)cc1)c1ccc(OC)cc1)[C@@H]32 was tested, and the growth was 84.3% (inactive). In the case of CC1=C(CCC=NNC(N)=O)C2=C(C)C3(CC3)[C@@](C)(O)C(=O)C2=C1, the growth is reported as -39.3% (active). With CC[C@@]12CC(C(=O)OC)=C3Nc4cc5c(cc4[C@@]34CCN(C[C@H]3O[C@H]31)[C@@H]24)[C@@H]1[C@H](O5)[C@@H](O)[C@@]2(CC)CC(C(=O)OC)=C3Nc4cc(OC)ccc4[C@@]34CCN1[C@@H]24 the growth was 1.32% (active). CCOP(=O)(CC(F)(F)C(F)(F)F)OCC was tested, and the growth was 14% (inactive). In the case of CC1=C2C(=C[C@@](C)(COP(=O)(Oc3ccccc3)Oc3ccccc3)[C@@H]2O)C(=O)[C@@](C)(O)C12CC2, the growth is reported as -75.5% (active). For CC(=O)Oc1ccccc1C(=O)NC([Se])=NC1CCCCC1, the growth was -16.4% (active). For C[C@H]1[C@H](OC(=O)CCC(=O)N(CCCc2cn(-c3ccc(CN4CCOCC4)cc3)nn2)CCNc2ccnc3cc(Cl)ccc23)O[C@@H]2OC3(C)CC[C@H]4[C@H](C)CC[C@@H]1[C@@]24OO3, the growth was 26.1% (inactive).
